Reference: PubChem BioAssay (Tox21)
Results filed as inconclusive are left out. Active and inactive are the calls of the source. Unless noted, calls come from the whole dose curve; as a rule, active = well fitted curve in the direction sought with a large enough effect in the repeat runs; inconclusive = weak or mixed curves; inactive = no such curve, though single readings can be large; an effect the other way counts as inactive or inconclusive.

What was measured:
[1] = qHTS assay to identify small molecule antagonists of the peroxisome proliferator-activated receptor gamma (PPARg) signaling pathway - cell viability counter screen (AID 743194); conditions: Potency: co-treated with 50 nM rosiglitazone; note: nearly all actives have a fitted effect of over 55% in size
Method in brief: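 PPARg-UAS-bla HEK293H cells were plated, rested 5 h at 37 C, then treated with compounds plus rosiglitazone (50 nM final) for 17 h at 37 C; viability was then read by CellTiter-Glo luminescence after 30 min at room temperature.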

[2] = qHTS assay for small molecule agonists of the antioxidant response element (ARE) signaling pathway (AID 743202; active = well fitted activation curve with a large enough effect in the signal ratio in the repeat runs, not every such curve was filed as active; the % refers to the signal ratio)
Method in brief: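 Steps: seed ARE-bla HepG2 cells (2,000/well); incubate 5 h at 37 C; add compounds by pin tool; incubate 16 h at 37 C; add FRET substrate; read fluorescence after 2 h at RT.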

[3] = qHTS assay for small molecule agonists of the antioxidant response element (ARE) signaling pathway - cell viability counter screen (AID 743203; calls by dose curve; note: nearly all actives have a fitted effect of over 55% in size)
Method in brief: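 Cytotoxicity was tested in parallel with the ARE reporter screen. ARE-bla HepG2 cells were exposed to compounds for 16 hrs, and viability was taken from CellTiter-Glo luminescence.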

[4] = qHTS assay for small molecule activators of the heat shock response signaling pathway - cell viability counter screen (AID 743209); note: nearly all actives have a fitted effect of over 50% in size
Method in brief: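 Cytotoxicity counter screen run in parallel with the HSE beta-lactamase reporter, using the same wells. HeLa HSE-bla cells received compound for 5 h at 37 C; ATP-based CellTiter-Glo luminescence was measured after 30 min at room temperature.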

[5] = qHTS assay for small molecule activators of the heat shock response signaling pathway (AID 743210; active = well fitted activation curve with a large enough effect in the signal ratio in the repeat runs, with a control signal flat, not every such curve was filed as active; the % refers to the signal ratio;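 note: HeLa cells with beta-lactamase reporter driven by heat shock elements; series mostly up to about 63 µM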)
Method in brief: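 Activation of heat shock element-controlled beta-lactamase expression is measured in HeLa cells by LiveBLAzer FRET fluorescence, with compound exposure lasting 5 h at 37 C and substrate loading 2.5 h at room temperature.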

[6] = qHTS assay to identify small molecule agonists of the peroxisome proliferator-activated receptor delta (PPARd) signaling pathway - cell viability counter screen (AID 743211); note: nearly all actives have a fitted effect of over 55% in size
Method in brief: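 In the same wells used for beta-lactamase reporter measurement, cytotoxicity is scored by CellTiter-Glo. HEK293H PPARd-bla cells receive compound for 17 h at 37C following a 5 h settling period.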

[7] = target: Peroxisome proliferator-activated receptor delta (Homo sapiens) (UniProt Q03181); assay: qHTS assay to identify small molecule agonists of the peroxisome proliferator-activated receptor delta (PPARd) signaling pathway (AID 743212; calls by dose curve)
Sequence of Peroxisome proliferator-activated receptor delta (Homo sapiens) (Q03181 whole entry, looked up): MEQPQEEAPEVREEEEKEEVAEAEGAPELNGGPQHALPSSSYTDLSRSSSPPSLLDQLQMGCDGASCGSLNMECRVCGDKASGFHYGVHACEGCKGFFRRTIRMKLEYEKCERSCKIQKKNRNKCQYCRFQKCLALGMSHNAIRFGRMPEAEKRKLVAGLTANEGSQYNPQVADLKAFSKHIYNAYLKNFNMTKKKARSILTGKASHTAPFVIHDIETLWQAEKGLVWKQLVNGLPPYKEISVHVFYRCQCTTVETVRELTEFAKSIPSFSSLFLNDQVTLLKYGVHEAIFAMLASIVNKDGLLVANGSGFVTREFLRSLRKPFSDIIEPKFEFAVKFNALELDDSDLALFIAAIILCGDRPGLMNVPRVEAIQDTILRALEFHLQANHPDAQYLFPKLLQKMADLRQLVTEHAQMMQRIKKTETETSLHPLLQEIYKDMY
Method in brief: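 Cells expressing a UAS-driven beta-lactamase reporter (PPARd-bla HEK293H) were given test compounds after a 5 h settle and kept at 37 C. Reporter activity was then measured as FRET fluorescence using LiveBLAzer B/G substrate.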

[8] = qHTS assay to identify small molecule antagonists of the peroxisome proliferator-activated receptor delta (PPARd) signaling pathway - cell viability counter screen (AID 743213); note: nearly all actives have a fitted effect of over 50% in size
Method in brief: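 Agonist-stimulated (L165041, 300 nM final) HEK293H PPARd UAS-bla cells are exposed to compounds for 17 h at 37 C, and ATP-based luminescence (CellTiter-Glo) from the same wells reports cytotoxicity.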

[9] = target: Bile acid receptor (Homo sapiens) (UniProt Q96RI1); assay: qHTS assay to identify small molecule antagonists of the farnesoid-X-receptor (FXR) signaling pathway (AID 743217; active = well fitted inhibition curve with a large enough effect in the signal ratio in the repeat runs, not every such curve was filed as active; the % refers to the signal ratio)
Sequence of Bile acid receptor (Homo sapiens) (Q96RI1 whole entry, looked up): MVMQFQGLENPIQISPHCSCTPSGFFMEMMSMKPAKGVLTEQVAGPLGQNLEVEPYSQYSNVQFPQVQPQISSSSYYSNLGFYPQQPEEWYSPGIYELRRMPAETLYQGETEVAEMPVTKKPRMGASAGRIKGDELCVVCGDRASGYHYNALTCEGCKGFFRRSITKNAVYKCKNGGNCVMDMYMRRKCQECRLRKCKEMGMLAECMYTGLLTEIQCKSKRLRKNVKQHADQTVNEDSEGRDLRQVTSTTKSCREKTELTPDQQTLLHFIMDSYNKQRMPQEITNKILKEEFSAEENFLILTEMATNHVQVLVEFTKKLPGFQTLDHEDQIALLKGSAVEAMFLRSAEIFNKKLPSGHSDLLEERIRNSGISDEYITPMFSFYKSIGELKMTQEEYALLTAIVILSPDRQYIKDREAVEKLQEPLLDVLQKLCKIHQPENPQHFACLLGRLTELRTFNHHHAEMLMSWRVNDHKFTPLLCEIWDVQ
Method in brief: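 Cells carrying a UAS-driven beta-lactamase reporter (GeneBLAzer FXR-UAS-bla HEK 293T) were plated and rested 5 h at 37 °C. Compounds in DMSO were added alongside chenodeoxycholic acid agonist at 50 uM final and left 16 h at 37 °C before FRET substrate readout.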

[10] = qHTS assay to identify small molecule agonists of the farnesoid-X-receptor (FXR) signaling pathway - cell viability counter screen (AID 743218); note: nearly all actives have a fitted effect of over 45% in size
Method in brief: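 Cells were seeded, left 5 h at 37 C and 5% CO2, then dosed with compound in DMSO for 16 h. After the beta-lactamase FRET read, CellTiter-Glo was added and luminescence measured 30 min later.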

[11] = target: Bile acid receptor (Homo sapiens) (UniProt Q96RI1); assay: qHTS assay to identify small molecule agonists of the farnesoid-X-receptor (FXR) signaling pathway (AID 743220; active = well fitted activation curve with a large enough effect in the signal ratio in the repeat runs, not every such curve was filed as active; the % refers to the signal ratio)
Method in brief: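 FXR-UAS-bla HEK 293T cells carrying a UAS-driven beta-lactamase reporter were plated for 5 h at 37C/5% CO2, then exposed to DMSO-dissolved Tox21 10K compounds for 16 h at 37C. A LiveBLAzer B/G FRET substrate was loaded for 2 h at room temperature before fluorescence reading.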

[12] = qHTS assay to identify small molecule antagonists of the farnesoid-X-receptor (FXR) signaling pathway - cell viability counter screen (AID 743221; active = well fitted cell-killing curve with a large enough effect in the repeat runs, not every such curve was filed as active; note: nearly all actives have a fitted effect of over 50% in size)
Method in brief: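 Here viability was scored by luminescence after CellTiter-Glo addition to wells already read for beta-lactamase. Prior treatment: compound plus CDCA (50 uM final), 16 h, 37 C, HEK 293T FXR-bla cells.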

[13] = target: Vitamin D3 receptor (Homo sapiens) (UniProt P11473); assay: qHTS assay to identify small molecule agonists of the vitamin D receptor (VDR) signaling pathway (AID 743222; calls by dose curve)
Sequence of Vitamin D3 receptor (Homo sapiens) (P11473 whole entry, looked up): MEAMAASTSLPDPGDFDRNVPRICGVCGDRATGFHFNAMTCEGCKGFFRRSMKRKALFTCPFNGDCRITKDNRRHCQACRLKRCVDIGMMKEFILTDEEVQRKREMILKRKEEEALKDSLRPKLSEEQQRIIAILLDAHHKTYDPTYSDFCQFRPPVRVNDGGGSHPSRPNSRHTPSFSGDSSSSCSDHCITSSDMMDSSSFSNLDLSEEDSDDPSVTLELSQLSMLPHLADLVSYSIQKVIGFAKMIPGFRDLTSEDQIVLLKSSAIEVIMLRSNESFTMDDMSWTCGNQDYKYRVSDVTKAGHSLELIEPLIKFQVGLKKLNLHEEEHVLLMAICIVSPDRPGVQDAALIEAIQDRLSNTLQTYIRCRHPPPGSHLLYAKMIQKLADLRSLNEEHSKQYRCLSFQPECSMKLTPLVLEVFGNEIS
Method in brief: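 Cells carrying a VDR-driven beta-lactamase reporter are seeded at 2,000 per well and rested 4 h. Compounds in DMSO are added for 16 h at 37C, and FRET substrate fluorescence is measured after 2 h at room temperature.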

[14] = target: Vitamin D3 receptor (Homo sapiens) (UniProt P11473); assay: qHTS assay to identify small molecule antagonists of the vitamin D receptor (VDR) signaling pathway (AID 743223; active = well fitted inhibition curve with a large enough effect in the signal ratio in the repeat runs, not every such curve was filed as active; the % refers to the signal ratio)
Method in brief: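 Inhibition of agonist-driven VDR signalling is scored in VDR-bla cells: 3 nM final 1alpha,25-dihydroxyvitamin D3 plus compound, 16 h at 37C, then beta-lactamase detection by FRET substrate fluorescence after 2 h.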

[15] = qHTS assay to identify small molecule agonists of the vitamin D receptor (VDR) signaling pathway - cell viability counter screen (AID 743224); note: series mostly up to about 63 µM; nearly all actives have a fitted effect of over 50% in size
Method in brief: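 Cells: VDR-bla, 2,000/well, settled 4 h. Treatment: compounds in DMSO, 16 h, 37C/5% CO2. Readout: CellTiter-Glo luminescence after 30 min RT.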

[16] = target: Peroxisome proliferator-activated receptor delta (Homo sapiens) (UniProt Q03181); assay: qHTS assay to identify small molecule antagonists of the peroxisome proliferator-activated receptor delta (PPARd) signaling pathway (AID 743215; active = well fitted inhibition curve with a large enough effect in the signal ratio in the repeat runs, not every such curve was filed as active; the % refers to the signal ratio; note: series mostly up to about 62 µM)
Method in brief: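 Cells: HEK293H with a UAS-driven beta-lactamase reporter responsive to PPARd. Compounds were co-added with L165041 (300 nM, final) and incubated 17 h at 37 C before a 2 h room-temperature FRET substrate step and fluorescence reading.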

[17] = qHTS assay to identify small molecule that activate the aryl hydrocarbon receptor (AhR) signaling pathway - cell viability counter screen (AID 743086);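 note: HepG2 liver cells carrying the AhR DRE luciferase reporter; series mostly up to about 70 µM; nearly all actives have a fitted effect of over 45% in size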
Method in brief: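 HepG2-AhR-luc (HG2L7.5c1) cells, 4000/well, were preincubated 5 h at 37C, exposed to compound in qHTS format for 24 hr at 37C, then given CellTiter-Fluor for 30 min; viability was read as fluorescence in the reporter wells.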

[18] = target: Peroxisome proliferator-activated receptor gamma (Homo sapiens) (UniProt P37231); assay: qHTS assay to identify small molecule agonists of the peroxisome proliferator-activated receptor gamma (PPARg) signaling pathway (AID 743094; active = well fitted activation curve with a large enough effect in the signal ratio in the repeat runs, not every such curve was filed as active; the % refers to the signal ratio)
Sequence of Peroxisome proliferator-activated receptor gamma (Homo sapiens) (P37231 whole entry, looked up): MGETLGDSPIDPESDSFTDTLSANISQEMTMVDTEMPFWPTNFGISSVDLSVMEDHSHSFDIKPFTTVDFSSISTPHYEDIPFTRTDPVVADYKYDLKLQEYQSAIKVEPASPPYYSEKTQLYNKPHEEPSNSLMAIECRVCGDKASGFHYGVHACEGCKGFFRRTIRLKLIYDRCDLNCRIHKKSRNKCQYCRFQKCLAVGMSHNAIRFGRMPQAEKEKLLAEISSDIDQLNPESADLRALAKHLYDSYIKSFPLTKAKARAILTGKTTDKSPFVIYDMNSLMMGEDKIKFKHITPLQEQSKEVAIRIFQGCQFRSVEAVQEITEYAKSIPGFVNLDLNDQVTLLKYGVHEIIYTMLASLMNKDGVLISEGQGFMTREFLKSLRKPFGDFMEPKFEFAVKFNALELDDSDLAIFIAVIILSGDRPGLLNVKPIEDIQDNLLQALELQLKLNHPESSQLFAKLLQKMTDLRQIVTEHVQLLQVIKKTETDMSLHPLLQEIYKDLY
Method in brief: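 Cells from the PPARg UAS-bla HEK293H line are plated and incubated 5 h at 37C. Compounds in DMSO are pinned in and left 17 h at 37C. LiveBLAzer B/G substrate is then added for 1 h at room temperature before fluorescence is measured.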

[19] = target: Peroxisome proliferator-activated receptor gamma (Homo sapiens) (UniProt P37231); assay: qHTS assay to identify small molecule antagonists of the peroxisome proliferator-activated receptor gamma (PPARg) signaling pathway (AID 743191; calls by dose curve; note: series mostly up to about 63 µM; nearly all actives have a fitted effect of over 30% in size)
Method in brief: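 GeneBLAzer PPARg UAS-bla HEK293H cells carrying a UAS-driven beta-lactamase reporter were plated at 3000 cells/well, preincubated 5 h at 37C, then given compound for 17 h at 37C; LiveBLAzer B/G FRET substrate was read after 1 h at room temperature.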

Measured: Potency

CC(Cc1ccccc1)NCCCCl (configuration not stated)
not listed: [16] | [17] | [18] | [19]
inactive: all other assays above

O=c1[nH]c2ccccc2n1C1CCNCC1
not listed: [4] | [9] | [11] | [17] | [18] | [19]
inactive: all other assays above

CCOC(=O)COc1ccc(Cl)cc1Cl
not listed: [9] | [11] | [13] | [14] | [15] | [16] | [18] | [19]
inactive: all other assays above

COc1ccccc1OC
not listed: [1] | [9] | [11] | [14]
inactive: all other assays above

CCOC(=O)c1ncn2c1CN(C)C(=O)c1c(I)cccc1-2
not listed: [4] | [14] | [16] | [19]
inactive: all other assays above

Cl/C=C/CCl
not listed: [3] | [9] | [11]
inactive: all other assays above

CCC(C(N)=O)N1CCCC1=O (configuration not stated)
not listed: [4] | [19]
inactive: all other assays above
